# Hits are enriched below; roughly 6.5% of the tested compounds scored in any of these assays.
# Marburg entry inh: qHTS for inhibitors of binding or entry into cells for Marburg Virus | Potency, µM (titrated, usually from 37.8 µM), most hits filed as inhibitors | AID 540276, 2011 | Marburg virus pseudotyped entry inhibition, cell reporter | 300,000 tested, 1.8% active; calls by dose curve; tested in HEK293 cells
# Vaccinia Venus: qHTS for Stage-Specific Inhibitors of Vaccinia Orthopoxvirus: Venus Reporter Primary qHTS; Vaccinia virus Venus reporter expression, fluorescence; Potency, µM (doses to about 36.5 µM), hits mostly inhibitors; 330,000 tested, 0.46% active; AID 720580, 2013; calls by dose curve; tested in A549 cells; note: nearly all actives have a fitted effect of over 30% in size
# HCMV inh: qHTS Assay for inhibitors of the human cytomegalovirus (HCMV). HFF cells, HCMV-luciferase reporter, 72 h; hits give low values. activity change, negative = inhibition, % at 57.5 µM. 410,000 tested, 4.5% active; in the data active = activity change below about -60%; inconclusive = no clear call, values can overlap the other calls; inactive = above about -39%
#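 Cell-based, HFFs, 1000 cells/well, 16 h 37C; cpds in DMSO + HCMV-luc, MOI 1 PFU/cell; 72 h 37C; OneGlo luminescence after 5 min RT; norm. to buffer vs Salinomycin 10uM.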
# LASV entry inh: qHTS for Inhibitors of binding or entry into cells for Lassa Virus; Lassa virus pseudotype entry inhibition, cell reporter; Potency, µM (top dose mostly 37.9 µM), hits mostly inhibitors; 300,000 tested, 1.2% active; calls by dose curve; tested in HEK293 cells; note: nearly all actives have a fitted effect of over 50% in size
# FMDV antiviral: High Throughput Screening for Foot and Mouth Disease Virus Antivirals; FMDV antiviral cell-based qHTS; Potency, µM (series often up to 57.9 µM), actives largely listed as inhibitors; 410,000 tested, 1.2% active; calls by dose curve; tested in HEK293T cells; note: read-out not given here; nearly all actives have a fitted effect of over 45% in size
# VACV mCherry inh: qHTS for Stage-Specific Inhibitors of Vaccinia Orthopoxvirus: mCherry Reporter Primary qHTS. Vaccinia virus mCherry reporter infection, fluorescence. Potency, µM (doses to about 36.5 µM), actives largely listed as inhibitors. 310,000 tested, 0.63% active. AID 720579, 2013; calls by dose curve; tested in A549 cells; note: nearly all actives have a fitted effect of over 35% in size
# A number is an active result; i = inactive; ? = inconclusive; nt = no result shown; [ ] = remark or other dose.
SMILES,Marburg entry inh,Vaccinia Venus,HCMV inh,LASV entry inh,FMDV antiviral,VACV mCherry inh
CCOC(=O)/C=C/COc1ccccc1[N+](=O)[O-],i,i,-63.1,i,i,i
COc1ccccc1Nc1nc(-c2ccccc2O)nc2ccccc12,i,i,-69.5,i,i,i
CC1(C)CN(CCc2ccccc2)C(=O)[C@@H]1CC(=O)Nc1ccccc1,nt,nt,nt,i,nt,nt
CCc1ccc(-c2nc(SCC(=O)N(CCOC)c3c(N)n(Cc4ccccc4)c(=O)[nH]c3=O)n[nH]2)cc1,i,i,-79,?,i,i
COc1cc(S(=O)(=O)O)c(C)cc1N=Nc1c(O)ccc2cc(S(=O)(=O)O)ccc12,nt,i,nt,nt,nt,i
Cc1ccc2oc(Nc3nc(-c4ccccc4)cc(=O)[nH]3)nc2c1,?,i,-101,i,?,i
COc1ccc(CNC(=O)c2cn(-c3cccc(OC)c3)c(=O)c3ccccc23)cc1,nt,i,i,i,i,i
Cc1cccc(-n2nnnc2SCC(=O)Nc2ccc(N3CCN(C)CC3)cc2)c1,nt,nt,-66,nt,i,nt
CCN1/C(=C/c2ccc3cc(C)ccc3[n+]2CC)Sc2ccccc21,1.03µM,nt,-101.8,5.17µM,20µM,nt
COc1cccc(NC(=O)c2ccc3c(c2)OCCO3)c1,?,i,i,1.12µM,i,i
CCN1CCN(Cc2c(O)ccc3c2O/C(=C\C=C\c2ccccc2)C3=O)CC1,?,i,?,?,i,i
CCn1c(-c2ccccc2F)nc2cc(NC(C)=O)cc(C(=O)N(C)Cc3c(C)nc4ccccn34)c21,nt,i,nt,nt,i,i
COc1ccc(CNc2ncnc3c2c(-c2ccccc2)cn3-c2ccccc2)cc1,nt,i,i,i,?,i
O=C(c1ccc(COc2ccccc2Br)o1)N1N=C(C(F)F)CC1(O)C(F)F (configuration not stated),7.08µM,?,i,i,i,i
CC(Sc1nnnn1C)C(=O)Nc1ccccc1-c1ccccc1 (configuration not stated),i,i,?,i,nt,i
CCOC(=O)CCN1C(=O)[C@H]2[C@H]3[C@H](O)[C@H](O)C/C(=N/OCC(C)C)[C@@H]3CC[C@@H]2C1=O,i,nt,nt,nt,nt,nt
Cc1ccc(S(=O)(=O)N2CCN(c3nc(-c4cccs4)nc4cccnc34)CC2)cc1,nt,i,nt,nt,nt,i
O=C(Nc1ccc(S(=O)(=O)N2CCOCC2)cc1)c1ccc(S(=O)(=O)N2CCOCC2)cc1,i,i,i,i,i,i
CC1(C)C(=O)N(CC(=O)Nc2cccc(F)c2)c2ccc(S(=O)(=O)N3CCCCC3)cc21,nt,i,i,i,i,i
CC1(C)Cc2c(sc3[nH]c(=S)n(Cc4ccccc4)c(=O)c23)CO1,?,i,i,6.51µM,nt,i
CCOC(=O)C1=C(C)N(c2ccc(OC)cc2)C(=O)/C1=C\c1cccs1,i,nt,-61.7,i,?,nt
O=C(NCCc1ccccc1)c1cnc2sc(N3CCCCC3)nn2c1=O,nt,i,i,i,i,i
O=C(c1ccco1)N1CCN(c2nc(C3CC3)nc3c2nnn3Cc2ccccc2Cl)CC1,?,?,i,?,35.5µM,?
Cc1ccc(S(=O)(=O)c2nc(-c3cccs3)oc2SC(C)C)cc1,i,i,i,i,i,i
C#Cc1ccc(NC(=O)C2(C)CCN2C(=O)Cc2ccc(C(C)C)cc2)cc1 (configuration not stated),nt,i,-82,nt,?,i
SMILES,Marburg entry inh,Vaccinia Venus,HCMV inh,LASV entry inh,FMDV antiviral,VACV mCherry inh
CCc1ccc(C(=O)Nc2ccc(OC)c(S(=O)(=O)N3CCCCC3)c2)cc1,nt,nt,-97,nt,?,nt
COCCn1cnc2c1c(=O)n(Cc1ccc(C#N)cc1)c(=O)n2Cc1ccccc1,?,i,-61,i,i,i
Cc1ccccc1Nc1oc(-c2ccccc2)nc1-c1ccc(C(F)(F)F)cc1,i,nt,nt,?,nt,nt
Cc1nn(C(C)(C)C)c(C)c1/C=N/OC(=O)Nc1ccc(Cl)c(Cl)c1,nt,nt,-61.2,nt,0.316µM,nt
COc1cc2c(c(OC)c1OC)C1(c3ccccc3)CCCCCC1[C@@H]2NC(=O)C(F)(F)F (some centres not stated),i,nt,nt,?,nt,nt
Cc1nc2ccc(C(=O)N3CCN(c4ccccn4)CC3)cc2s1,?,i,-93.4,i,i,i
Cc1cccc(CSc2nnc(N)n2-c2ccccc2)c1,i,nt,i,i,i,nt
Cc1cc(Cl)ccc1OCC(=O)Nc1ccccc1N1CCOCC1,?,i,?,8.91µM,28.2µM,i
CCCCN1CCc2c([nH]c3ccccc23)C1=O,?,i,i,i,i,nt
CC(=O)c1ccc(NC(=O)COc2ccccc2-c2nc(-c3cccc(C)c3)no2)cc1,i,i,i,i,i,i
Cc1cc(N2CCN(C)CC2)nc2ccc(NC(=O)Nc3ccc(F)cc3)cc12,nt,i,i,?,i,i
COc1ccccc1C(=O)Nc1c(C(=O)c2ccccc2)oc2ccccc12,i,i,i,i,i,i
Cc1ccc(NC(=O)COc2cccc(C)c2C)cc1S(=O)(=O)N1CCCCCC1,?,i,?,11µM,?,i
CCOc1ccc(CCNc2nc3c(c(=O)n(C)c(=O)n3C)n2CC)cc1OCC,?,nt,-97,?,i,nt
CCN1C(=O)[C@H]2[C@H]3[C@H](O)[C@H](O)C/C(=N\NC(=O)OCc4ccccc4)[C@@H]3CC[C@H]2C1=O,i,nt,nt,nt,nt,nt
O=C(NCCc1ccccc1F)c1ccc2c(c1)OCCO2,?,i,-99,0.89µM,2.8µM,i
Cc1ccc(NC(=O)COc2ccccc2C(N)=O)cc1S(=O)(=O)N1CCCCCC1,nt,nt,-91,nt,25µM,nt
Cc1ccc(-n2c(-c3ccc(Cl)cc3)c[n+]3c2CCC3)cc1,nt,nt,-91,nt,?,nt
CCC(=O)c1ccc(OCC(=O)NC2CCN(Cc3ccccc3)CC2)cc1,nt,nt,-105,nt,i,nt
COc1ccc(/C=C/C(=O)N2CCc3c(cnc(C)c3CNC(=O)c3ccsc3)C2)cc1OC,nt,i,nt,nt,i,i
COc1ccccc1CNC(=O)Cc1c(C)c2c(cc(C)c3c(C)coc32)oc1=O,i,i,i,i,i,i
Cc1ccc(NC(=O)CSc2nnc(C)n2-c2ccccc2)cc1,i,i,i,i,i,i
CC(C)NC(=O)[C@@H]1C[C@@H](Sc2nc3ccccc3[nH]2)CN1C1Cc2ccccc2C1,nt,i,nt,nt,i,?
CCc1ccccc1NC(=O)c1noc2c1CC(C(C)(C)C)CC2 (configuration not stated),i,i,i,i,i,i
CC(=O)OCC1O[C@@H](O[C@@H]2C[C@H]3C(C)(C)[C@H](OC(C)=O)CC[C@]3(C)[C@H]3CC[C@]45C[C@]4(CC[C@H]5[C@@H](C)C[C@@H](O)[C@H](O)C(C)(C)O)[C@@]32C)[C@H](O)[C@@H](O)[C@@H]1O (some centres not stated),?,nt,nt,15µM,nt,nt
O=C(CN1C(=O)COc2ccc(S(=O)(=O)N3CCCC3)cc21)N1CCN(c2cccc(C(F)(F)F)c2)CC1,i,i,i,i,?,i
CCCc1nc2cccnc2n1C1CCN(C(=O)CC2NC(=O)c3ccccc32)CC1 (configuration not stated),nt,i,nt,nt,i,i
